Source: PubChem BioAssay
Most compounds without a hit are left out; they make up all but 12% or so of the library.
G9a block: G9a (human) methyltransferase inhibition; G9a H3K9 monomethylation, AlphaScreen, 2 h; hit rate 8.8% among 350,000; Q96KQ7; Potency, µM (series often up to 102 µM), usual class: inhibitors; also: nearly all actives have a fitted effect of over 75% in size
Target sequence (Q96KQ7 913-1193 limits assumed): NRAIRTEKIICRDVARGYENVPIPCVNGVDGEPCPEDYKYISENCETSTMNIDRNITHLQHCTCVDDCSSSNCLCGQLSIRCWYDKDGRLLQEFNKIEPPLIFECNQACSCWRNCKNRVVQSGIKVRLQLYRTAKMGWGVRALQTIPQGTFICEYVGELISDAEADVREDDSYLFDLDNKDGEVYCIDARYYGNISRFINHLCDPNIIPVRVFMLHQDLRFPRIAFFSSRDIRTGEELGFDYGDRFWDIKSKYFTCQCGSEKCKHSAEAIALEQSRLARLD
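Using a bead-based AlphaScreen, monomethylated H3K9 product from 2 h room-temperature reactions (G9a 20 nM, peptide 500 nM, SAM 20 uM) was detected with 0.5 ug/mL rabbit anti-H3K9me1 antibody.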
BAZ2B block: blocks human BAZ2B. Q9UIF8. AlphaScreen BAZ2B-H3K14Ac peptide displacement. Potency, µM (doses to about 114 µM), actives largely listed as inhibitors. hit rate 4.4% among 360,000. AID 504333; also: nearly all actives have a fitted effect of over 60% in size
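Multi-concentration screen (max 110 uM) measuring displacement of acetylated histone H3 peptide from BAZ2B by AlphaScreen, using 50 nM protein, 50 nM peptide and 10 ug/mL streptavidin donor plus Ni-chelate acceptor beads.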
Sfp PPTase inh: inhibitors of Bacillus subtilis Sfp phosphopantetheinyl transferase | Biochemical Sfp PPTase activity, qHTS | Potency, µM, hits mostly inhibitors | hit rate 3.5% among 310,000 | AID 1490;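 also: the enzyme is Sfp with the accession as filed and its product quenches rhodamine fluorescence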
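With Hepes-Na pH 7.6 buffer containing 10 mM MgCl2, Sfp (15 nM) modified BHQ-2-YbbR (12.5 uM) using rhodamine-CoA (5 uM). Two reads 30 minutes apart at 525/598 nm yielded each well's rate.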
JMJD2A Tudor: JMJD2A Tudor domain (human) inhibition | O75164 | AlphaScreen JMJD2A-Tudor / H3K4me3 peptide binding | Potency, µM (top dose mostly 114 µM), hits mostly inhibitors | hit rate 4.4% among 390,000 | AID 504339; also: nearly all actives have a fitted effect of over 50% in size
HP1b binding inh: inhibitors of HP1-beta chromodomain binding to methylated histone tails. P83916. AlphaScreen HP1-beta / biotin-H3K9me3 peptide binding. Potency, µM (series often up to 114 µM), usual class: inhibitors. hit rate 0.56% among 390,000. AID 540317; also: nearly all actives have a fitted effect of over 70% in size
Target sequence (P83916 whole entry, looked up): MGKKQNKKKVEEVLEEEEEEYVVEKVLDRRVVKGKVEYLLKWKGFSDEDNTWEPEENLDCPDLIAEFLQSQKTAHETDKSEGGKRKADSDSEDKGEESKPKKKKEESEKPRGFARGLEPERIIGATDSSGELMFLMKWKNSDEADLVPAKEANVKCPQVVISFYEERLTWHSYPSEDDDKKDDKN
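AlphaScreen: HP1-beta (50 nM) preformed 30 min with biotin-H3(1-18)K9me3 peptide (50 nM) in PBS pH 7.4, 0.01% Tween-20. Compound added for 30 min at RT, then streptavidin donor/nickel chelate acceptor beads (10 ug/mL) for 30 min.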
Hits are given with their value; – = inactive; ? = inconclusive; · = no result shown; [ ] = remark or other dose. Calls follow the shape of the dose curve; as a rule, active = well fitted curve in the direction sought with a large enough effect; inconclusive = small, poorly fitted or top-dose-only effect, or another doubt; inactive = no such curve, though single readings can be large; an effect the other way counts as inactive or inconclusive.

SMILES	G9a block	BAZ2B block	Sfp PPTase inh	JMJD2A Tudor	HP1b binding inh
COc1ccc(NC(=O)C2=C(C)Nc3ncnn3C2c2ccccn2)cc1 (stereo not drawn)	?	?	·	89µM	–
O=C(Nc1cccc2ncccc12)c1ccc(F)cc1	–	–	–	–	–
C(=N\Nc1nc(-c2ccccc2)cs1)/c1cccnc1	?	?	56µM	?	–
c1ccc(-c2n[nH]c(-c3ccccn3)n2)cc1	?	8.91µM	–	?	–
C=CCn1c(SC(CCO)C(=O)NCc2ccco2)nc2sc3c(c2c1=O)CCC3 (stereo not drawn)	–	–	–	?	–
CC(C)CCNC(=O)C1CCN(Cc2cccc(OCc3ccccc3)c2)CC1	·	?	–	10µM	?
O=C1C=C(Nc2ccc(Cl)cc2Cl)CC(c2ccco2)C1 (stereo not drawn)	50µM	–	–	–	–
CCCCCOC(=O)c1[nH]c2c(c1C)C(=O)CC(c1ccco1)C2 (stereo not drawn)	39.8µM	56.2µM	?	35.5µM	?
Cc1ccccc1Nc1cc(C(=O)NCCCN2CCN(c3cccc(Cl)c3)CC2)c2ccccc2n1	?	–	·	?	–
O=C(Nc1nc(-c2ccccn2)cs1)c1ccc(F)c(S(=O)(=O)N2CCOCC2)c1	7.1µM	28µM	·	50µM	?
Cc1ccc(C(O)CCc2ccc(N)cc2)cc1 (stereo not drawn)	–	–	–	–	–
COc1ccc(CCNCC(=O)Nc2ccc(OC(F)F)cc2)cc1	–	–	–	–	–
NCCn1c(-c2ccccc2)cc(C(=O)O)c1-c1ccccc1F	50.1µM	?	–	–	–
C[C@H](NC(=O)c1nc[nH]c1C(=O)N[C@@H](Cc1ccccc1)C(=O)OCc1ccccc1)C(=O)OCc1ccccc1	·	–	–	–	–
COc1cc2cc(CN(Cc3nnnn3Cc3ccco3)C3CCCCC3)c(=O)[nH]c2cc1OC	40µM	–	10µM	?	–
CN(Cc1cccs1)C(=O)c1cc(S(=O)(=O)N2CCOCC2)ccc1N1CCCC1	–[2.33 µM]	–	·	–	–
CN1C(=O)C(Cl)(Cl)C(=O)c2ccccc21	1µM	40µM	2.5µM	28µM	–
CCc1ccc(NC(=O)CSc2nccn2C2CCCC2)cc1	?	?	·	–	–
Cn1nnnc1SCC(=O)N1N=C(c2ccc(Cl)cc2)CC1c1ccco1 (stereo not drawn)	·	·	·	–	–
O=C(CCCN1C(=O)/C(=C/c2ccccc2Cl)SC1=S)N1CCOCC1	–	79µM	–	22µM	–
Cc1c(NC(=O)c2nn3c(C(F)(F)F)cc(-c4ccccc4)nc3c2Cl)c(=O)n(-c2ccccc2)n1C	–	–	–	–	–
O=C(c1ccccc1)C(Sc1ncn[nH]1)c1ccccc1 (stereo not drawn)	5.6µM	–	79µM	79µM	–
O=C(CCCC(=O)NCc1ccc(F)cc1)NCc1ccc(F)cc1	–	–	–	–	–
Cc1cccc(OCCCC(=O)Nc2ccc(S(=O)(=O)Nc3nccs3)cc2)c1C	45µM	?	–	?	–
COc1ccccc1/C=C1\SC(=S)N(CCC(=O)N2CCCCC2CCO)C1=O (stereo not drawn)	?	–	–	?	–
SMILES	G9a block	BAZ2B block	Sfp PPTase inh	JMJD2A Tudor	HP1b binding inh
COc1cccc(Cn2c(=O)c3[nH]cnc3n(-c3ccccc3C)c2=O)c1	71µM	–	–	–	–
Cc1ccc(C)c(NC(=O)C(=O)NCC(c2cccnc2)N2CCN(c3ccc(F)cc3)CC2)c1 (stereo not drawn)	?	–	·	–	–
CCOC(=O)C1(C)C=C(Nc2cccc(C)c2)C(=O)N1c1ccccc1 (stereo not drawn)	?	–	·	–	–
CC(=O)Oc1ccc(-n2c(=O)c3ccccc3c3ccccc3c2=O)cc1	–	–	–	–	–
CCCc1nc(Nc2nc3ccccc3o2)nc(C)c1C(=O)OCC	–	–	–	–	–
Cc1ccc(NC(=O)CN(C)C(=O)C(C)OC(=O)CNC(=O)c2ccc(Cl)c([N+](=O)[O-])c2)cc1 (stereo not drawn)	–[0.501 µM]	–	·	–	–
Cc1ccc(S(=O)(=O)N[C@H](C(=O)OCC(=O)N2N=C(c3ccc(Cl)cc3)CC2c2ccco2)C(C)C)cc1 (stereo partly drawn)	–	–	79µM	–	–
Cc1cc(/C=C\c2ccc3cc(N(C)C)ccc3[n+]2C)c(C)n1-c1ccccc1	13µM	13µM	?	50µM	?
CSc1nnc(NC(=O)c2ccc3c(c2)OCO3)s1	28.2µM	–	–	–	–
COc1cccc(Cc2nc3ccccc3nc2SCC(=O)Nc2cc(OC)ccc2OC)c1	–	–	·	–	–
COC(=O)[C@H](CCSC)NC(=O)c1cc2c(cn1)[nH]c1ccccc12	1.8µM	–	8.9µM	?	?
CCOC(=O)CN1C(=O)N(CC)C(C)=C(C(=O)OC)[C@@H]1c1ccccc1	–	–	–	–	–
CCOc1cc(/C=N/n2cnnc2)ccc1OCC(=O)Nc1ccccc1OC	–[12.7 µM]	–	–	–	–
O=C(Cc1coc2cc3c(cc12)CCC3)OCc1cc(=O)n2c(n1)sc1ccccc12	–[12.7 µM]	50µM	40µM	?	?
O=C(Cn1cnc2c(cnn2-c2ccc(F)cc2)c1=O)NCc1ccco1	–	–	–	–	–
CCN(CC)S(=O)(=O)c1ccc(C)c(NC(=O)COc2ccc3c(C)cc(=O)oc3c2)c1	–	–	–	–	–
Cc1ccc(Nc2nnc(SCc3cc(=O)n4ccsc4n3)s2)c(C)c1	35µM	–	–	–	–
COC(=O)C1=C(C(=O)OC)C(c2cc(Cl)ccc2O)c2sc(=O)[nH]c2S1 (stereo not drawn)	7.9µM	?	79µM	?	–
S=c1[nH]nc(COc2ccccc2)n1/N=C/c1c(Cl)cccc1Cl	2µM	–	–	–	–
Cc1ccc(N=Nc2c(=O)[nH]n3c(=O)cc(C)[nH]c23)cc1	?	50µM	–	?	–
O=C(CC1SC(=NCC2CCCO2)NC1=O)Nc1cc([N+](=O)[O-])ccc1Cl (stereo not drawn)	–	·	–	–	–
C#CCOCCOCCOCCNc1nc(N2CCN(C(=O)[C@H]([C@@H](C)CC)n3cc([C@@H](N)Cc4ccc(O)cc4)nn3)CC2)nc(N2CCN(C(=O)[C@H](Cc3ccc(O)cc3)n3cc([C@@H](N)C(C)CC)nn3)CC2)n1 (stereo partly drawn)	?	79µM	–	22µM	–
Cc1ccnc(NC(=O)CCS(=O)(=O)c2ccccc2)c1	79.4µM	–	–	–	–
CCCCC(=O)Nc1ccc(S(=O)(=O)N2CCCCC2c2cccnc2)cc1 (stereo not drawn)	–	–	–	–	–
COc1ccc(C(=O)NCc2ccc3c(c2)OCO3)cc1S(=O)(=O)N1CCCC1	–	–	·	–	–
SMILES	G9a block	BAZ2B block	Sfp PPTase inh	JMJD2A Tudor	HP1b binding inh
O=C(NCCc1ccccc1)C1CCN(Cc2ccccc2F)CC1	7.9µM	56µM	–	2.5µM	25µM
O=S(=O)(Nc1ncccn1)c1ccc(NC(=S)Nc2cccc(Cl)c2)cc1	–	–	56.2µM	·	·
O=C(COC(=O)c1ccccn1)Nc1nc(-c2ccccc2)cs1	–	50µM	–	79µM	–
Oc1c(C(Nc2cccc(C(F)(F)F)c2)c2cccnc2)ccc2cccnc12 (stereo not drawn)	8.91µM	20µM	?	56.2µM	?
O=C(c1cccc(F)c1)N1CCN(Cc2ccco2)CC1	32µM	50µM	–	7.9µM	–
O=C(CCc1nc2ccccc2c(=O)[nH]1)Nc1ccc(Cl)c(Cl)c1	–	–	–	–	–
CCN1CCN(Cc2ccc(NC(=O)c3ccc(C)c(/C=C/c4cnc(Nc5cc(N6CCNCC6)nc(C)n5)cn4)c3)cc2C(F)(F)F)CC1	28µM	?	56µM	79µM	?
CCCCN(CC)C(=O)Cn1nc(C)c2c(C)n(-c3ccccc3)nc2c1=O	–	–	·	–	–
